ABHD5 PLIN5 PPI – inhibitors of human ABHD5-perilipin-5 interaction | inhibition, % at 4 µM | AID 602281 | Q00G26+Q8WTS1 | Split G. princeps luciferase complementation, luminescence, 4 h | actives 0.78% (n = 360,000);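 active means inhibition above the mean inhibition across every tested compound plus 3 SD, cut at about 22% in these data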;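 further: 0% = DMSO only wells and the 100% control is not disclosed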
TLR4-MyD88 BLA – inhibitors of human TLR4-MyD88 binding; inhibition, % at 8.4 µM; AID 861; HeLa CL3-4 TLR4/MyD88 BLA complementation, FRET ratio; actives 0.18% (n = 200,000); O00206+Q99836; in the data active means inhibition above about 25%;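 further: 0% = vehicle and 100% = reference inhibitor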
rCAG RNA binder – binds r(CAG) RNA repeats; actives 1.3% (n = 370,000); r(CAG) RNA repeat, TO-PRO-1 dye displacement fluorescence; inhibition, % at 3 µM; AID 651821;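 active means inhibition above the plate cutoff, the mean of all test compounds on that plate plus 3 SD, cut at about 35% in these data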;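 further: 0% = DMSO alone and 100% = 100 µM mitoxantrone as full dye displacement; higher means more dye released from RNA so lower well fluorescence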
NOD2-RIPK2 inh – blocks binding of human NOD2 to RIPK2; actives 0.38% (n = 360,000); inhibition, % at 4.98 µM; CHO BLA complementation NOD2-RIPK2, CCF4 ratio; AID 624267; O43353; in the data active means inhibition above about 21%;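 further: 0% = vehicle only and 100% = reference blocker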
TLR9-MyD88 block – inhibitors of human TLR9-MyD88 binding | Q9NR96+Q99836 | CHO BLA complementation TLR9-MyD88, CCF4 FRET ratio | inhibition, % at 4.98 µM | actives 0.21% (n = 340,000);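 active means inhibition above the mean over all tested compounds plus 3 SD, cut at about 21% in these data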;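 further: 0% = DMSO only wells and 100% = clavulanate BLA inhibitor control wells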
PRMT1 FP inh – PRMT1 (human) inhibition, primary screen | Q99873 | recombinant PRMT1, activity-based probe fluorescence polarization | inhibition, % at 2.79 µM | actives 1.3% (n = 370,000) | AID 652257;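 active means inhibition above about 21% made by adding two undisclosed values, limit read from the data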
PRMT1 confirm – confirmation of human PRMT1 inhibitors. AID 687036. shares compounds with PRMT1 FP inh. actives 42% (n = 3,300). inhibition, % at 2.79 µM. recombinant His-PRMT1, activity-based probe fluorescence polarization;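 active means mean inhibition across replicates above the hit cutoff derived for the earlier primary screen, cut at about 22% in these data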
* hit, by the source's call. Compounds with a hit are over-represented: about 3.3% of the library has one in this group of screens.

Results for O=C(NCCc1ccccc1)O[C@H]1CC[C@@]23CCCN2C(=O)CCC[C@H]3C1 ?
PRMT1 FP inh: -1

What do the screens show for `COc1cccc(CNC(=O)CN(C)S(=O)(=O)c2ccc3c(c2)n(C)c(=O)c(=O)n3C)c1`?
ABHD5 PLIN5 PPI: 7; rCAG RNA binder: 1; NOD2-RIPK2 inh: 9; TLR9-MyD88 block: 4; PRMT1 FP inh: -1

What do the screens show for `O=C(/C=C/c1ccccc1)CCN1CCOCC1`?
ABHD5 PLIN5 PPI: 14; rCAG RNA binder: -1; NOD2-RIPK2 inh: 10; TLR9-MyD88 block: -9; PRMT1 FP inh: 27*; PRMT1 confirm: 58*

What do the screens show for `COc1ccccc1NC(=O)/C(C#N)=C/C=C/c1ccco1`?
ABHD5 PLIN5 PPI: -4; TLR4-MyD88 BLA: -16; rCAG RNA binder: 27; NOD2-RIPK2 inh: -7; TLR9-MyD88 block: -7; PRMT1 FP inh: 28*; PRMT1 confirm: 9

How did COc1ccc(CCNC(=O)NC2CCCCC2)cc1OC do in these assays?
ABHD5 PLIN5 PPI: 7; TLR4-MyD88 BLA: 12; rCAG RNA binder: -2; NOD2-RIPK2 inh: -26; TLR9-MyD88 block: 2; PRMT1 FP inh: -2

Results for CC1(C(=O)NS(=O)(=O)c2ccc(Cl)s2)CCN1C(=O)C1CCCCC1 (stereo not given) ?
ABHD5 PLIN5 PPI: 12; rCAG RNA binder: 6; NOD2-RIPK2 inh: -9; PRMT1 FP inh: -8

What do the screens show for `N#Cc1c(-c2ccncc2)c2c([nH]c1=S)CCCC2`?
ABHD5 PLIN5 PPI: -13; TLR4-MyD88 BLA: -6; rCAG RNA binder: 2; NOD2-RIPK2 inh: 4; TLR9-MyD88 block: 18; PRMT1 FP inh: 37*; PRMT1 confirm: 8

What do the screens show for `Cc1ccc(-n2c(N)c(C(=O)N3CCN(C)CC3)sc2=S)cc1`?
ABHD5 PLIN5 PPI: -14; TLR4-MyD88 BLA: 6; rCAG RNA binder: -3; NOD2-RIPK2 inh: 7; TLR9-MyD88 block: -5; PRMT1 FP inh: 86*; PRMT1 confirm: 71*

Results for Cc1cc(NS(=O)(=O)c2ccc(NC(=O)CSc3nnc(-c4ccncc4)n3Cc3ccco3)cc2)nc(C)n1 ?
rCAG RNA binder: 17; PRMT1 FP inh: 33*; PRMT1 confirm: -1

How did Cc1nc2sc(C(c3ccco3)N3CCN(c4cccc(Cl)c4)CC3)c(O)n2n1 (stereo not given) do in these assays?
ABHD5 PLIN5 PPI: 16; TLR4-MyD88 BLA: -3; rCAG RNA binder: 19; NOD2-RIPK2 inh: -10; TLR9-MyD88 block: 4; PRMT1 FP inh: 65*; PRMT1 confirm: 1

How did Cc1cc(C)nc(SCC(=O)c2ccc(O)c(O)c2)n1 do in these assays?
ABHD5 PLIN5 PPI: 0; rCAG RNA binder: 10; NOD2-RIPK2 inh: -12; TLR9-MyD88 block: 0; PRMT1 FP inh: 49*; PRMT1 confirm: 42*

Results for C=CCn1c(SCC(=O)N2CCN(c3ccccc3)CC2)nc2c([nH]c3ccccc32)c1=O ?
ABHD5 PLIN5 PPI: -2; rCAG RNA binder: 2; NOD2-RIPK2 inh: -2; TLR9-MyD88 block: 3; PRMT1 FP inh: -4

How did COC(=O)c1ccc2nc(-c3ccco3)c(Cc3cccc(Cl)c3)n2c1 do in these assays?
ABHD5 PLIN5 PPI: 22; rCAG RNA binder: 14; NOD2-RIPK2 inh: -8; PRMT1 FP inh: 25*; PRMT1 confirm: 8

Results for CCOc1ccc(S(=O)(=O)Nc2ccc(C(=O)NCC(c3ccco3)N3CCCCC3)cc2)cc1 (stereo not given) ?
ABHD5 PLIN5 PPI: -16; rCAG RNA binder: 2; NOD2-RIPK2 inh: 6; TLR9-MyD88 block: -2; PRMT1 FP inh: 4

How did CCCN1Cc2cc(OC)ccc2-c2ccccc2S1(=O)=O do in these assays?
ABHD5 PLIN5 PPI: 8; rCAG RNA binder: 0; NOD2-RIPK2 inh: 0; TLR9-MyD88 block: -3; PRMT1 FP inh: 3

Results for COc1ccc(N2C(=O)c3cccc4c(N(C)CCO)ccc(c34)C2=O)cc1 ?
ABHD5 PLIN5 PPI: 11; rCAG RNA binder: -51; NOD2-RIPK2 inh: 9; TLR9-MyD88 block: 0; PRMT1 FP inh: 29*; PRMT1 confirm: 24*

Results for CCOC(=O)c1c(SCCN2CCCCC2)n(-c2ccccc2)c(=S)n(-c2ccccc2)c1=O ?
ABHD5 PLIN5 PPI: 12; rCAG RNA binder: 2; NOD2-RIPK2 inh: 5; TLR9-MyD88 block: -9; PRMT1 FP inh: 31*; PRMT1 confirm: 4

Results for Cc1ccc(/C=C/C(=O)OCc2nc(N)nc(Nc3ccccc3C)n2)o1 ?
ABHD5 PLIN5 PPI: 8; TLR4-MyD88 BLA: 2; rCAG RNA binder: 2; NOD2-RIPK2 inh: -8; TLR9-MyD88 block: 10; PRMT1 FP inh: 34*; PRMT1 confirm: -6

How did CC(/C=C/c1ccc(Cl)o1)=C\C(=O)O do in these assays?
ABHD5 PLIN5 PPI: 14; TLR4-MyD88 BLA: -16; rCAG RNA binder: 2; NOD2-RIPK2 inh: 0; TLR9-MyD88 block: 0; PRMT1 FP inh: 4

Results for O=S(N1CCCCC1)C12CC3CC(CC(C3)C1)C2 (stereo not given) ?
ABHD5 PLIN5 PPI: 7; TLR4-MyD88 BLA: 4; rCAG RNA binder: -4; NOD2-RIPK2 inh: 0; TLR9-MyD88 block: 1; PRMT1 FP inh: -1

How did CC(C(=O)NCC(=O)Nc1ccc(F)c(F)c1F)N1CCN(c2ccc(O)cc2)CC1 (stereo not given) do in these assays?
ABHD5 PLIN5 PPI: 4; rCAG RNA binder: 6; NOD2-RIPK2 inh: -7; TLR9-MyD88 block: -9; PRMT1 FP inh: 28*; PRMT1 confirm: 8

How did Nc1nc(-c2ccco2)cs1 do in these assays?
ABHD5 PLIN5 PPI: -10; TLR4-MyD88 BLA: -3; rCAG RNA binder: 1; NOD2-RIPK2 inh: 1; TLR9-MyD88 block: 4; PRMT1 FP inh: 8

Results for COC(=O)[C@]12CCCCC=C1N(Cc1cccc3ccccc13)C(=O)[C@H](CC(=O)NCCC(C)C)C2 ?
ABHD5 PLIN5 PPI: 3; rCAG RNA binder: 6; NOD2-RIPK2 inh: -9; PRMT1 FP inh: 2

How did COC(=O)c1ccccc1SC1CC(=O)N(c2ccccc2)C1=O (stereo not given) do in these assays?
ABHD5 PLIN5 PPI: 6; TLR4-MyD88 BLA: -15; rCAG RNA binder: 1; NOD2-RIPK2 inh: -1; TLR9-MyD88 block: -10; PRMT1 FP inh: 38*; PRMT1 confirm: 19

Results for Cc1ccnc(N=O)c1 ?
ABHD5 PLIN5 PPI: -20; rCAG RNA binder: 3; NOD2-RIPK2 inh: 9; TLR9-MyD88 block: -15; PRMT1 FP inh: 45*; PRMT1 confirm: 55*

What do the screens show for `Cc1cc(C)c(NC(=O)/C=C\C(=O)O)c([N+](=O)[O-])c1`?
ABHD5 PLIN5 PPI: 6; TLR4-MyD88 BLA: -3; rCAG RNA binder: 1; NOD2-RIPK2 inh: -11; TLR9-MyD88 block: 0; PRMT1 FP inh: 81*; PRMT1 confirm: 37*
